About 2,200 (88%) of roughly 2,500 compounds were called active. The set was probably picked from earlier hits. Not all results are given here. A number with no mark means an inactive call.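 How the source made its calls: active means primary screen active, with duplicate mean activation above negative control mean plus 3 SD (cut at about 11% in these data); inactive means the rest.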

For this test, the target named is High affinity choline transporter 1 (Homo sapiens) (UniProt Q9GZV3). Briefly: CHT activators, confirmation, cell-based, membrane potential dye, duplicate (AID 504833). Particulars: CHT-expressing cells, membrane potential dye fluorescence (FDSS); at 10 µM; active compounds read high; % of choline EC20–EC90 response window; HEK293 expressing CHT LV-AA mutant; choline added at its EC20.
Chain of High affinity choline transporter 1 (Homo sapiens) (Q9GZV3 whole entry, looked up): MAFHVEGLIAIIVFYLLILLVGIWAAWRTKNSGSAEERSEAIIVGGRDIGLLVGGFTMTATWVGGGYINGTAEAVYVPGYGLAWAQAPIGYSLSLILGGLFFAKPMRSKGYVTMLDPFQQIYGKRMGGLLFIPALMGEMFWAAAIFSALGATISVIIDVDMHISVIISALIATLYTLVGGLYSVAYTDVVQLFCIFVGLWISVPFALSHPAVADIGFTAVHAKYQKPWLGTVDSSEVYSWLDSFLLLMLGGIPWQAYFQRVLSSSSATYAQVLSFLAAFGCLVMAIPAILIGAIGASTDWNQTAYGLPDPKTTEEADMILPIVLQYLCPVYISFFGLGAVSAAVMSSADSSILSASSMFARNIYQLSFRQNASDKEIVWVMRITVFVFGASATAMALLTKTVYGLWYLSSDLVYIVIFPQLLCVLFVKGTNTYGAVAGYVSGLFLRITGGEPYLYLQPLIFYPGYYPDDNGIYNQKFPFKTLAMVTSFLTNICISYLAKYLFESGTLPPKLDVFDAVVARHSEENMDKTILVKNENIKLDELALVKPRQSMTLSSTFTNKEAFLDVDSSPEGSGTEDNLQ
Consider `Cc1nc2ccc(N3CCN(C)CC3)cc2nc1C`, for which the activation was 20.3% (active). To `CCN1CCN(c2ccc([N+](=O)[O-])cc2C#N)CC1` belongs 43.4% (active); to `CCCCCn1c(=O)c(C(=O)Nc2c(C)n(C)n(-c3ccccc3)c2=O)c(O)c2ccccc21`, 6.79%; to `CCOc1ccc(-c2cc(C)[n+](CCN(CC)CC)c(-c3ccc(OCC)cc3)c2)cc1`, 34.4% (active). The same measure for `CC[N+](CC)(CC)CCCCCCCCCC[N+](CC)(CC)CC`: 41% (active); for `CN1CCN(c2cc(N3CCNCC3)ccc2[N+](=O)[O-])CC1`: 80.3% (active).

The values above are taken from PubChem BioAssay AID504833 (Johns Hopkins Ion Channel Center, 2011).
